Source: PubChem BioAssay
This excerpt belongs to a sample that is enriched for hits.
AMA1 RON2 block: qHTS for Inhibitors of AMA1-RON; Towards Development of Antimalarial Drug Lead: Primary Screen; AlphaScreen AMA1-biotinylated RON2 peptide binding; Potency, µM (top dose mostly 58.2 µM), inactives show at the highest dose activity change, negative = inhibition, hits mostly inhibitors; 360,000 compounds, 0.2% hits; active means well fitted inhibition curve with a large enough effect; inconclusive means small, poorly fitted or top-dose-only effect; inactive means no such curve, though single readings can be large or run the other way;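 further: potency means the concentration at half of the fitted maximal effect; 0% = vehicle wells and -100% = peptide control; nearly all actives have a fitted effect of over 45% in size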
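AMA1 (3D7) with his tag at 25 nM final met compounds first, then biotinylated RON2 peptide at 25 nM; detection used donor plus acceptor beads, 10 µg/mL apiece, read by AlphaScreen after 30 min at room temperature.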
CHX counter: Cycloheximide Counterscreen for Small Molecule Inhibitors of Shiga Toxin. cell reporter, cycloheximide protein synthesis inhibition counterscreen. max response, %. 300,000 compounds, 12% hits; in the data active means max response mostly above about 13%, no sharp cut-off; inactive means mostly below about 14%; further: read at 38.3 µM for the half of the compounds with a filed dose; 0% is about no effect
Shiga inhibitor: A qHTS for Small Molecule Inhibitors of Shiga Toxin; Vero cells, Shiga toxin protein synthesis inhibition reporter; 290,000 compounds, 9.2% hits; inhibition, % at 38.7 µM; AID 2315, 2010; in the data active means inhibition mostly above about 28%, no sharp cut-off; inactive means mostly below about 43%; further: 0% is about no effect
MARV entry inh: qHTS for inhibitors of binding or entry into cells for Marburg Virus; Potency, µM (titrated, usually from 37.8 µM), without a hit: at the highest dose activity change, negative = inhibition, actives largely listed as inhibitors; 300,000 compounds, 1.8% hits; AID 540276, 2011; Marburg virus pseudotyped entry inhibition, cell reporter; calls by dose curve; tested in HEK293 cells; further: potency means the concentration at half of the fitted maximal effect; on the % scale 0 is the no-effect control and ±100 the full control effect
Lassa entry inh: qHTS for Inhibitors of binding or entry into cells for Lassa Virus | Lassa virus pseudotype entry inhibition, cell reporter | Potency, µM (titrated, usually from 37.9 µM), without a hit: top-dose activity change, negative = inhibition, hits mostly inhibitors | 300,000 compounds, 1.2% hits | AID 540256, 2011; calls by dose curve; tested in HEK293 cells; further: potency means the concentration at half of the fitted maximal effect; on the % scale 0 is the no-effect control and ±100 the full control effect; nearly all actives have a fitted effect of over 50% in size
* = called active by the depositor; ? = inconclusive; nt = not tested or not shown; + = active, no number; [ ] = dose if it differs, or a comment.

SMILES	AMA1 RON2 block	CHX counter	Shiga inhibitor	MARV entry inh	Lassa entry inh
COc1cc2oc(=O)c(CC(=O)NCCc3ccccc3F)c(C)c2cc1OC	nt	nt	nt	?	1%[46.1 µM]
CCOCC(=O)Nc1nnc(C2CCCCC2)s1	-1%	36*	46*	-25%[46.1 µM]	-9%
O=C(N/N=C/c1ccc(COc2ccc(Br)cc2)o1)c1ccc2c(c1)OCO2	87%	15*	26	nt	nt
c1ccc(-c2csc(N3CCOCC3)n2)cc1	-20%	30*	111*	8%	?
COc1ccc(OC)c([C@@H]2Nc3ccc(C(=O)O)cc3[C@@H]3C=CC[C@@H]32)c1	nt	nt	nt	nt	5%[46.1 µM]
Cc1nn(-c2ccccc2)c(C)c1C(=O)OCC(=O)Nc1ccccc1Cl	-2%	nt	nt	nt	nt
O=C(Nc1ccccc1-c1nc2ccccc2s1)c1ccc(F)cc1	nt	nt	nt	3%[46.1 µM]	?
C(=NN1CCCCCC1)c1ccc2ccccc2n1	-6%	nt	nt	2.5µM*	?
CC(C)CCOc1ccccc1Cn1c(=O)sc2ccccc21	nt	nt	nt	-2%[46.1 µM]	20%[46.1 µM]
O=C(Nc1nccc(-c2cccs2)n1)c1ccccc1Cl	-8%	32*	53*	20%	?
Cc1cccc(C(=O)Nc2ccc(C)c(OC(=O)c3cccc(C)c3)c2)c1	nt	56*	193*	4%	nt
Cc1ccc(C(=O)Nc2nc3ccccc3n2CCN2CCCC2)cc1	-2%	38*	104*	?	10%
COc1ccc(CNC(=O)Nc2ccc(OC)cc2)cc1	-6%	-3	-5	?	23%
CC(C)CCNC(=O)c1cccc(C(=O)NCCC(C)C)c1	7%	-6	-15	-10%	-10%
Cc1ccc(CCNC(=O)c2nnn(-c3cc(C)cc(C)c3)c2N)cc1	0%	1	13	?	-4%
O=C(COc1ccc(Cl)cc1Cl)Nc1ccc(-c2ccc(N3CCOCC3)nn2)cc1	7%	nt	nt	23%[46.1 µM]	6%
COc1ccccc1CC(=O)NCC1CCCO1 (stereo not given)	8%	9	10	?	3%
CC(C)c1cc(C(=O)Nc2ccc3c(c2)OCO3)no1	7%	30*	55*	nt	nt
C/C(CCc1oc2c(Br)cc(Br)cc2c1-c1ccc(C)o1)=N\O	3.8µM*	-2	-2	-12%	-3%
COc1ccc([N+](=O)[O-])cc1NC(=S)Nc1ccccc1	0%	-5	-10	5%	9%
CC(C)Cn1cnc2c(c(-c3ccccc3)c(-c3ccccc3)n2Cc2ccco2)c1=N	-11%	-4	-6	2.8µM*	6.3µM*
CC1CN(C(=O)COC(=O)c2ccc(C#N)cc2)CC(C)O1 (stereo not given)	-5%	-8	4	16%[46.1 µM]	0%[46.1 µM]
O=c1cc(-c2ccccc2)[nH]c2ccc(F)cc12	-2%	16	17	-45%	?
O=C(CN1C(=O)NC2(CCCC2)C1=O)Nc1cc(S(=O)(=O)N2CCCCC2)ccc1Cl	9%[11.6 µM]	nt	nt	8%	-28%
Cc1cccc(Cc2nc3ccccc3[nH]2)c1	-1%	nt	nt	8%[46.1 µM]	-29%[46.1 µM]
SMILES	AMA1 RON2 block	CHX counter	Shiga inhibitor	MARV entry inh	Lassa entry inh
CCOc1ccc(S(=O)(=O)N2CCCCC2)cc1NC(=O)c1ccccc1	-1%	nt	nt	8%[46.1 µM]	-2%
O=C(Nc1ccc(Br)cc1)C1OCCc2ccccc21 (stereo not given)	0%	18*	51*	4%[46.1 µM]	-13%
Cc1ccc(-c2csc(NC(=O)c3ccc(-c4ccccc4)cc3)n2)o1	11%	48*	96*	nt	nt
Cn1c(C(=O)N[C@@H](C(=O)O)c2ccccc2)cc2cc(F)ccc21	-8%	18	26	?	6%[46.1 µM]
N#Cc1ccsc1NC(=O)COC(=O)c1cc2ccccc2cc1O	-1%	31*	84*	6%	13%
O=C(CN1CCOCC1)N/N=C/c1c(O)ccc2ccccc12	78%	-2	nt	?	11µM*
COc1ccc(C(=O)[C@]2(C)C=C(c3ccc(OC)cc3)[C@H](C)C2)cc1	nt	nt	nt	10%[14.2 µM]	nt
Nc1nn(-c2ccccc2)c(N)c1N=Nc1ccccc1F	0%	50*	+	?	?
Cc1cnc(NC(=O)c2ccc3ncsc3c2)s1	-8%	nt	nt	?	?
Cc1ccc(Nc2nc(N3CCOCC3)nc(N3CCOCC3)n2)cc1	11%	14*	-3	1.2µM*	-37%
COc1ccc(/C=C2\CN(Cc3ccccc3)C/C(=C\c3ccc(OC)cc3)C2=O)cc1	5%	-4	-5	?	7.9µM*
Cc1ccccc1C(=O)N1CCC(C(=O)Nc2ccc(S(=O)(=O)N3CCCCC3)cc2)CC1	-10%	-4	1	-30%	?
COC(=O)C1(Cc2cc(-c3ccccc3)no2)CCN(C(=O)OC(C)(C)C)CC1	1%	27*	40*	nt	nt
CCOC(=O)c1ccccc1NC(=O)CSc1ccc(-c2sc(-c3ccccc3)nc2C)nn1	nt	nt	nt	nt	-23%[46.1 µM]
OCCN1CCN(C(=S)NCCc2ccccc2)CC1	-15%	18*	71*	28%	?
CN(Cc1cccs1)C(=O)CNC(=O)c1ccco1	-2%	22*	58	nt	nt
COc1ccc(OC)c(Cc2nnc(CCC(=O)N3CCCCC3c3nccs3)o2)c1 (stereo not given)	6%	43*	87*	nt	nt
Cc1ccc2c(c1)c(=O)c(C(=O)c1ccncc1)cn2CC(=O)Nc1c(C)cccc1C	nt	nt	nt	nt	2%[46.1 µM]
Cc1cc(C(=O)CN2CCCC(C)C2)c(C)n1-c1ccc(F)cc1 (stereo not given)	2%	50*	53*	3%	4%
C=CCNc1oc(-c2cccc3ccccc23)nc1C#N	-10%	46*	45*	8%	5%
c1ccc2c(c1)oc1c(NCCCn3ccnc3)ncnc12	-3%	-4	-11	-3%	5%
CN1CCSc2ccc(C(=O)NCc3cccc(Br)c3)cc21	-15%	11*	21	nt	nt
Cn1c2cc(C=O)sc2c2cnn(Cc3ccccc3F)c(=O)c21	nt	-6	-7	nt	nt
O=C(Nc1ccc2c(c1)OCO2)c1ccc(Br)s1	-1%	35*	45*	?	?
O=C(O)CCc1ccc(S(=O)(=O)Nc2ccc(OCc3ccccc3)cc2)cc1	7%	14*	45*	?	-2%[46.1 µM]
CCN(CC)CCOC(=O)C1(C2CCCCC2)CCCCC1	0%	-2	-9	13µM*	?
Cn1c(SCc2ccccc2)nnc1-c1ccc2c(c1)OCO2	9%	49*	75*	2%	?
CC(C)(C)c1ccc(OCc2cnc(Cl)s2)cc1	2%	35*	75*	-1%[14.2 µM]	27%
O=C(COC(=O)c1cccc(O)c1)Nc1ccc(S(=O)(=O)N2CCOCC2)cc1	-3%	nt	nt	nt	nt
